Data taken from PubChem BioAssay AID1159580 (chemical genetic matrix, 2015).
Several values for one entry are separate records, joined by “and”; a condition that tells them apart may be missing. Identical values can stand only once. Among all 5,500 compounds or so, about 2,000 (36%) were called active. Not shown: some 18% with an inconclusive outcome. The list shows a part of the results. Values without a mark were called inactive. Rule as the data show it: active = normalized growth mostly below about 0.91 (no sharp cut-off); inconclusive = no clear call, values can overlap the other calls; inactive = mostly above about 0.92.

Assay: chemical genetic growth profiling, strain panel (AID 1159580);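 also: tested at 20 µM; growth read once vehicle control cultures reached saturation at 30 °C; 1 = growth at the plate median or of vehicle wells; lower values mean less growth of the strain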
Conditions: growth OD

With `COc1ccc2cc([C@H](C)C(=O)O)ccc2c1` the normalized growth (S. cerevisiae deletion strains, locus YJR075W, strain HOC1, stronger effect = lower value) was 1.01 and 0.988, the normalized growth (S. cerevisiae deletion strains, locus YKL009W, strain mrt4, stronger effect = lower value) was 0.916 and the normalized growth (S. cerevisiae deletion strains, locus YKL068W, stronger effect = lower value) was 0.983. It also gave a normalized growth (S. cerevisiae deletion strains, locus YKL085W, strain MDH1 (second series), stronger effect = lower value) of 0.977, a normalized growth (S. cerevisiae deletion strains, locus YKL085W, strain MDH1, stronger effect = lower value) of 0.977 and a normalized growth (S. cerevisiae deletion strains, locus YKL160W, strain elf1, stronger effect = lower value) of 0.988. It also gave a normalized growth (S. cerevisiae deletion strains, locus YKL190W, strain CNB1, stronger effect = lower value) of 1, a normalized growth (S. cerevisiae deletion strains, locus YKR001C, strain vps1, stronger effect = lower value) of 0.943 and a normalized growth (S. cerevisiae deletion strains, locus YKR026C, strain gcn3, stronger effect = lower value) of 0.983. For the same compound, the normalized growth (S. cerevisiae deletion strains, locus YKR091W, strain srl3, stronger effect = lower value) was 0.982, the normalized growth (S. cerevisiae deletion strains, locus YLL001W, strain dnm1, stronger effect = lower value) was 0.982 and the normalized growth (S. cerevisiae deletion strains, locus YLL026W, stronger effect = lower value) was 0.997. It also gave a normalized growth (S. cerevisiae deletion strains, locus YLL041C, strain sdh2, stronger effect = lower value) of 0.971, a normalized growth (S. cerevisiae deletion strains, locus YLR027C, strain aat2, stronger effect = lower value) of 0.971 and a normalized growth (S. cerevisiae deletion strains, locus YLR039C, strain RIC1, stronger effect = lower value) of 0.929. The normalized growth (S. cerevisiae deletion strains, locus YLR058C, strain SHM2, stronger effect = lower value) was 1.01, the normalized growth (S. cerevisiae deletion strains, locus YLR102C, strain apc9, stronger effect = lower value) was 0.986 and the normalized growth (S. cerevisiae deletion strains, locus YLR113W, strain HOG1, stronger effect = lower value) was 0.757 (active). It also gave a normalized growth (S. cerevisiae deletion strains, locus YLR221C, strain rsa3, stronger effect = lower value) of 0.993, a normalized growth (S. cerevisiae deletion strains, locus YLR258W, strain gsy2, stronger effect = lower value) of 0.982 and a normalized growth (S. cerevisiae deletion strains, locus YLR262C, strain YPT6 (second series), stronger effect = lower value) of 0.944. The normalized growth (S. cerevisiae deletion strains, locus YLR262C, strain YPT6, stronger effect = lower value) was 0.903, the normalized growth (S. cerevisiae deletion strains, locus YLR268W, strain sec22, stronger effect = lower value) was 1.05 and the normalized growth (S. cerevisiae deletion strains, locus YLR320W, strain mms22, stronger effect = lower value) was 0.955. The normalized growth (S. cerevisiae deletion strains, locus YLR330W, strain CHS5, stronger effect = lower value) was 0.997, the normalized growth (S. cerevisiae deletion strains, locus YLR342W, strain FKS1 (second series), stronger effect = lower value) was 0.98 and the normalized growth (S. cerevisiae deletion strains, locus YLR342W, strain FKS1, stronger effect = lower value) was 0.967. For the same compound, the normalized growth (S. cerevisiae deletion strains, locus YLR357W, strain rsc2, stronger effect = lower value) was 0.963, the normalized growth (S. cerevisiae deletion strains, locus YLR370C, strain arc18, stronger effect = lower value) was 0.971 and the normalized growth (S. cerevisiae deletion strains, locus YLR371W, strain rom2, stronger effect = lower value) was 0.989. The normalized growth (S. cerevisiae deletion strains, locus YLR384C, strain iki3, stronger effect = lower value) was 0.976, the normalized growth (S. cerevisiae deletion strains, locus YLR418C, strain cdc73, stronger effect = lower value) was 0.971 and the normalized growth (S. cerevisiae deletion strains, locus YML016C, strain PPZ1, stronger effect = lower value) was 1. It also gave a normalized growth (S. cerevisiae deletion strains, locus YML032C, strain rad52, stronger effect = lower value) of 1, a normalized growth (S. cerevisiae deletion strains, locus YML120C, strain ndi1, stronger effect = lower value) of 0.99 and a normalized growth (S. cerevisiae deletion strains, locus YML124C, strain tub3, stronger effect = lower value) of 0.992. The normalized growth (S. cerevisiae deletion strains, locus YMR058W, strain fet3, stronger effect = lower value) was 0.969, the normalized growth (S. cerevisiae deletion strains, locus YMR078C, strain ctf18, stronger effect = lower value) was 0.977 and the normalized growth (S. cerevisiae deletion strains, locus YMR125W, strain sto1, stronger effect = lower value) was 0.972. For the same compound, the normalized growth (S. cerevisiae deletion strains, locus YMR129W, stronger effect = lower value) was 0.96, the normalized growth (S. cerevisiae deletion strains, locus YMR205C, strain PFK2, stronger effect = lower value) was 0.974 and the normalized growth (S. cerevisiae deletion strains, locus YMR223W, strain ubp8, stronger effect = lower value) was 0.963. The normalized growth (S. cerevisiae deletion strains, locus YMR231W, strain pep5, stronger effect = lower value) was 0.987, the normalized growth (S. cerevisiae deletion strains, locus YMR263W, strain SAP30, stronger effect = lower value) was 1.01 and 0.996 and the normalized growth (S. cerevisiae deletion strains, locus YMR307W, strain GAS1, stronger effect = lower value) was 0.955. For the same compound, the normalized growth (S. cerevisiae deletion strains, locus YNL067W, strain RPL9B, stronger effect = lower value) was 1.02, the normalized growth (S. cerevisiae deletion strains, locus YNL071W, strain lat1, stronger effect = lower value) was 0.96 and the normalized growth (S. cerevisiae deletion strains, locus YNL128W, strain TEP1, stronger effect = lower value) was 0.996 and 0.976. The normalized growth (S. cerevisiae deletion strains, locus YNL153C, strain GIM3, stronger effect = lower value) was 1.02 and 1.01, the normalized growth (S. cerevisiae deletion strains, locus YNL175C, strain NOP13, stronger effect = lower value) was 0.964 and the normalized growth (S. cerevisiae deletion strains, locus YNL183C, strain NPR1, stronger effect = lower value) was 0.88. It also gave a normalized growth (S. cerevisiae deletion strains, locus YNL197C, strain WHI3, stronger effect = lower value) of 0.963, a normalized growth (S. cerevisiae deletion strains, locus YNL209W, strain ssb2, stronger effect = lower value) of 0.978 and a normalized growth (S. cerevisiae deletion strains, locus YNL224C, strain SQS1, stronger effect = lower value) of 0.978. It also gave a normalized growth (S. cerevisiae deletion strains, locus YNL233W, strain BNI4, stronger effect = lower value) of 1.02, a normalized growth (S. cerevisiae deletion strains, locus YNL248C, strain rpa49, stronger effect = lower value) of 0.977 and a normalized growth (S. cerevisiae deletion strains, locus YNL250W, strain rad50, stronger effect = lower value) of 0.928. For the same compound, the normalized growth (S. cerevisiae deletion strains, locus YNL271C, strain bni1, stronger effect = lower value) was 0.938, the normalized growth (S. cerevisiae deletion strains, locus YNL298W, strain CLA4, stronger effect = lower value) was 0.848 (active) and the normalized growth (S. cerevisiae deletion strains, locus YNL307C, strain MCK1, stronger effect = lower value) was 0.98. For the same compound, the normalized growth (S. cerevisiae deletion strains, locus YNL322C, strain KRE1 (second series), stronger effect = lower value) was 0.938, the normalized growth (S. cerevisiae deletion strains, locus YNL322C, strain KRE1, stronger effect = lower value) was 1.01 and 0.995 and the normalized growth (S. cerevisiae deletion strains, locus YNR049C, strain mso1, stronger effect = lower value) was 0.972. For the same compound, the normalized growth (S. cerevisiae deletion strains, locus YNR052C, strain pop2, stronger effect = lower value) was 0.969, the normalized growth (S. cerevisiae deletion strains, locus YOL006C, strain TOP1, stronger effect = lower value) was 1.06 and the normalized growth (S. cerevisiae deletion strains, locus YOL012C, strain htz1) was 1.17. For the same compound, the normalized growth (S. cerevisiae deletion strains, locus YOL147C, strain pex11, stronger effect = lower value) was 0.994, the normalized growth (S. cerevisiae deletion strains, locus YOR001W, strain rrp6, stronger effect = lower value) was 0.957 and the normalized growth (S. cerevisiae deletion strains, locus YOR061W, strain CKA2, stronger effect = lower value) was 1. It also gave a normalized growth (S. cerevisiae deletion strains, locus YOR069W, strain VPS5, stronger effect = lower value) of 1, a normalized growth (S. cerevisiae deletion strains, locus YOR070C, strain gyp1, stronger effect = lower value) of 0.978 and a normalized growth (S. cerevisiae deletion strains, locus YOR080W, strain dia2, stronger effect = lower value) of 0.976. For the same compound, the normalized growth (S. cerevisiae deletion strains, locus YOR083W, strain WHI5 (second series), stronger effect = lower value) was 0.972, the normalized growth (S. cerevisiae deletion strains, locus YOR083W, strain WHI5, stronger effect = lower value) was 1.01 and the normalized growth (S. cerevisiae deletion strains, locus YOR106W, strain vam3, stronger effect = lower value) was 0.978. For the same compound, the normalized growth (S. cerevisiae deletion strains, locus YOR136W, strain idh2, stronger effect = lower value) was 0.993, the normalized growth (S. cerevisiae deletion strains, locus YOR144C, strain elg1, stronger effect = lower value) was 0.995 and the normalized growth (S. cerevisiae deletion strains, locus YOR184W, strain ser1, stronger effect = lower value) was 0.958. For the same compound, the normalized growth (S. cerevisiae deletion strains, locus YOR231W, strain MKK1, stronger effect = lower value) was 0.898, the normalized growth (S. cerevisiae deletion strains, locus YOR265W, strain rbl2, stronger effect = lower value) was 0.994 and the normalized growth (S. cerevisiae deletion strains, locus YOR270C, strain vph1, stronger effect = lower value) was 0.938. It also gave a normalized growth (S. cerevisiae deletion strains, locus YOR290C, strain snf2, stronger effect = lower value) of 0.937, a normalized growth (S. cerevisiae deletion strains, locus YOR316C, strain cot1, stronger effect = lower value) of 0.999 and a normalized growth (S. cerevisiae deletion strains, locus YPL051W, strain arl3, stronger effect = lower value) of 0.994. For the same compound, the normalized growth (S. cerevisiae deletion strains, locus YPL055C, strain LGE1, stronger effect = lower value) was 0.99 and 0.992, the normalized growth (S. cerevisiae deletion strains, locus YPL078C, strain atp4, stronger effect = lower value) was 0.979 and the normalized growth (S. cerevisiae deletion strains, locus YPL106C, strain sse1, stronger effect = lower value) was 0.994. For the same compound, the normalized growth (S. cerevisiae deletion strains, locus YPL240C, strain hsp82, stronger effect = lower value) was 0.993, the normalized growth (S. cerevisiae deletion strains, locus YPL241C, strain CIN2, stronger effect = lower value) was 1 and the normalized growth (S. cerevisiae deletion strains, locus YPL256C, strain CLN2, stronger effect = lower value) was 0.807 (active). It also gave a normalized growth (S. cerevisiae deletion strains, locus YPR119W, strain clb2, stronger effect = lower value) of 0.977, a normalized growth (S. cerevisiae deletion strains, locus YPR141C, strain kar3, stronger effect = lower value) of 0.961 and a normalized growth (S. cerevisiae deletion strains, locus YPR163C, strain tif3, stronger effect = lower value) of 0.987. It also gave a normalized growth (S. cerevisiae deletion strains, locus YPR167C, strain met16, stronger effect = lower value) of 0.986, a normalized growth (S. cerevisiae deletion strains, strain wtn01, stronger effect = lower value) of 1.01 and a normalized growth (S. cerevisiae strains, strain wild type, stronger effect = lower value) of 1.
